Experimental data: PubChem BioAssay
Unmarked numbers belong to inactive results. For some of these results: Entries with a potency or affinity are not part of this list. The source made the active and inactive calls. Unless noted, how the calls were made is not given here.

Tests used:
[1] = antimalarial activity against Dd2 strain (AID 2302;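 active means growth inhibition above 50% at the single 2 µM test dose, taken to imply half-maximal potency below 2 µM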;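 further: 0% = DMSO untreated growth and 100% = chloroquine plus artemisinin killed control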); conditions: P. falciparum Dd2 in RBCs, LDH growth readout, 72 h; at 2 µM; stronger effect = higher value
[2] = human hepatoma cell viability loss – ATP luminescence, cytotoxicity control for P. falciparum antimalarial project, primary screen (AID 2303;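 active means inhibition above 50%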;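 further: 0% = DMSO wells and 100% = digitonin-killed cells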); conditions: HepG2 viability, 24-48 h, at 10 µM, stronger effect = higher value
[3] = biological target: L-lactate dehydrogenase (Plasmodium falciparum (isolate CDC / Honduras)) (UniProt Q27743); assay: PfLDH activity inhibition – cell lysate, 3D7 strain, counter-screen for P. falciparum growth inhibition project (AID 2304);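 further: 0% = vehicle and 100% = reference inhibitor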; conditions: P. falciparum 3D7 crude extract, LDH APAD/NBT absorbance; at 2 µM; stronger effect = higher value
Chain of L-lactate dehydrogenase (Plasmodium falciparum (isolate CDC / Honduras)) (Q27743 whole entry, looked up): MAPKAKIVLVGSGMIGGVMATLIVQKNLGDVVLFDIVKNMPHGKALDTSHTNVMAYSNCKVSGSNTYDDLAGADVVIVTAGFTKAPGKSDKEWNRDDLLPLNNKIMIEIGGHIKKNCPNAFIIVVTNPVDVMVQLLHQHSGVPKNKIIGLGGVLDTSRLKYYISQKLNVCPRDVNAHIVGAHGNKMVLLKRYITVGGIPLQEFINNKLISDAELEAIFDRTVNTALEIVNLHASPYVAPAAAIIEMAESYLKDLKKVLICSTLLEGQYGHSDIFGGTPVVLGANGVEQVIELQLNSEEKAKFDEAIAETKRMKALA

[4] = inhibition of 3D7 malaria parasite growth – strain 3D7 (AID 2306);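 further: 0% = DMSO wells and 100% = chloroquine plus artemisinin control wells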; conditions: P. falciparum 3D7 erythrocytic growth, LDH absorbance, 72 h; at 2 µM; stronger effect = higher value
[5] = biological target: Calcium-dependent protein kinase 1 (Plasmodium falciparum (isolate 3D7)) (UniProt P62344); assay: PfCDPK1 kinase inhibitors, biochemical, TCAMS library (AID 1159585; cut-off not given, nearly all actives have IC50 up to about 0.98 µM;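 further: inhibitors leave more ATP so luminescence rises with inhibition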); conditions: recombinant PfCDPK1, Kinase-Glo ATP depletion luminescence
Chain of Calcium-dependent protein kinase 1 (Plasmodium falciparum (isolate 3D7)) (P62344 whole entry, looked up): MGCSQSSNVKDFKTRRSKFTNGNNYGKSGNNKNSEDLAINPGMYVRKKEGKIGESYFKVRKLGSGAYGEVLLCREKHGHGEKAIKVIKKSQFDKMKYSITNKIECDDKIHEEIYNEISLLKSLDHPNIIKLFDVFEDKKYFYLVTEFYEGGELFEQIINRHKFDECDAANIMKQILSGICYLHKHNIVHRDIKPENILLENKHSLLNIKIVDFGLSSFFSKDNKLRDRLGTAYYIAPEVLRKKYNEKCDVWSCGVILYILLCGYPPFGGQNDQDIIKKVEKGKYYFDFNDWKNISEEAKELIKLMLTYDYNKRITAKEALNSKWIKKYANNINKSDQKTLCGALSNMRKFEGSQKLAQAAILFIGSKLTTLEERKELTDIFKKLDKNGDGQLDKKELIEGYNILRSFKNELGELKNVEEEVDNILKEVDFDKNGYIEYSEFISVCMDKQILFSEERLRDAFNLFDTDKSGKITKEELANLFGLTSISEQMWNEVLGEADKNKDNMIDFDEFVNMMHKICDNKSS

[6] = biological target: Plasmodium falciparum protein kinase 6 (PK6, PF3D7_1337100) (UniProt Q8IDW1); assay: PfPK6 kinase inhibitors, biochemical, TCAMS library (AID 1159586); conditions: recombinant PfPK6, Kinase-Glo ATP depletion luminescence
Chain of Plasmodium falciparum protein kinase 6 (PK6, PF3D7_1337100) (Q8IDW1 1-305): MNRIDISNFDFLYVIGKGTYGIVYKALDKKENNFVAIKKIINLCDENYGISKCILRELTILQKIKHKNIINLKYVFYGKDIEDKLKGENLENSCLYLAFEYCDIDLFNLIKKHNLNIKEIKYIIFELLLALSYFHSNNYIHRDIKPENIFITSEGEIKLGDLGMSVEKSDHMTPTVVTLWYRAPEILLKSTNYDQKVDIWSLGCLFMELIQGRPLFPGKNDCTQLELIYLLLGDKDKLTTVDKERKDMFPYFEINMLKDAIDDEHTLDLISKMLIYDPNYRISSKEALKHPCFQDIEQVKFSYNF

[7] = biological target: Protein kinase 7 (PK7), Plasmodium falciparum 3D7 (PF3D7_0213400) (UniProt Q7YTF7); assay: inhibition of Plasmodium PK7 catalytic activity – biochemical, TCAMS antimalarial set, Kinase-Glo luminescence (AID 1159587); conditions: recombinant PfPK7, Kinase-Glo ATP depletion luminescence
Chain of Protein kinase 7 (PK7), Plasmodium falciparum 3D7 (PF3D7_0213400) (Q7YTF7 1-343): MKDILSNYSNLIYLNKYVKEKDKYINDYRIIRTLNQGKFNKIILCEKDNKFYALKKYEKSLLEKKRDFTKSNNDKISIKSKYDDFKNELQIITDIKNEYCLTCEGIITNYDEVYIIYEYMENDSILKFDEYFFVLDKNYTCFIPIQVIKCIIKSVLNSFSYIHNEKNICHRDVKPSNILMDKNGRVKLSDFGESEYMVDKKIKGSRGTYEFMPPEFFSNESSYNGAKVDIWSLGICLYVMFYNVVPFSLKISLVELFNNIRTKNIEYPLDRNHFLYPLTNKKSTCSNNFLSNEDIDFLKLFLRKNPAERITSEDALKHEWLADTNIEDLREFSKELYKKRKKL

[8] = biological target: Calcium-dependent protein kinase 4 (Plasmodium falciparum (isolate 3D7)) (UniProt Q8IBS5); assay: PfCDPK4 kinase inhibitors, biochemical, TCAMS library (AID 1159588; cut-off not given, nearly all actives have IC50 up to about 0.91 µM); conditions: recombinant PfCDPK4, Kinase-Glo ATP depletion luminescence
Chain of Calcium-dependent protein kinase 4 (Plasmodium falciparum (isolate 3D7)) (Q8IBS5 whole entry, looked up): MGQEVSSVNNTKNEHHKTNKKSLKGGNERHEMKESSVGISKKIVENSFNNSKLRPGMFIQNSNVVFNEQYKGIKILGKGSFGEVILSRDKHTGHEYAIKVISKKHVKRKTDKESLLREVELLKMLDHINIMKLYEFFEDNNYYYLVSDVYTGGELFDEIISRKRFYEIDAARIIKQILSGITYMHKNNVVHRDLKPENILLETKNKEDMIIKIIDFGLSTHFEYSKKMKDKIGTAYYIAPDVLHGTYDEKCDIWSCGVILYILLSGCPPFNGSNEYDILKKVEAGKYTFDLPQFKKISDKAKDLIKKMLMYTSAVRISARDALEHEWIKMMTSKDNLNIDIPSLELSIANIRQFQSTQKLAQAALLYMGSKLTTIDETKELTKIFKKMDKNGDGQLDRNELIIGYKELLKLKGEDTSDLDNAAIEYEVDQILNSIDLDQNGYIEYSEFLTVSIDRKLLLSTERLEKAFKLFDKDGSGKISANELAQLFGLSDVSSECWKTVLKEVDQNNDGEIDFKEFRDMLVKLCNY

Row | Compound | growth inhibition [1] | inhibition [2] | inhibition [3] [%] | growth inhibition [4] | outcome [5] | outcome [6] | outcome [7] | outcome [8]
1 | O=C(Nc1ccc2c(c1)CCNCC2)Nc1ccc2ccccc2c1 | 23% | -6% | -1 | 84% (active) | inactive | inactive | inactive | inactive
2 | O=C(Nc1ccc(OC2CCN(Cc3ccc(F)cc3)CC2)c(Cl)c1)c1cccs1 | 96% (active) | 7% | -1 | 95% (active) | inactive | inactive | inactive | inactive
3 | c1ccc(CSC2=NNC(c3ccccn3)S2)cc1 (stereo not given) | 65% (active) | 6% | 0 | 80% (active) | inactive | inactive | inactive | inactive
4 | O=C(/C=C/c1ccc(Cl)c(Cl)c1)NCCCCCCN1CCCN(C(=O)Nc2ccc(Cl)c(C(F)(F)F)c2)CC1 | 24% | 25% | -4 | 101% (active) | inactive | inactive | inactive | inactive
5 | O=C(Nc1ccc(C(=O)OC[C@@H]2CCCN3CCCC[C@H]23)cc1)c1ccc(Cl)c(Cl)c1 | 37% | 20% | 0 | 99% (active) | inactive | inactive | inactive | inactive
6 | CCCC(C)Nc1nc(C)cc(N[C@@H](CC(C)C)C(=O)NC2CCCC2)n1 (stereo not given in full) | 22% | 6% | -2 | 85% (active) | inactive | inactive | inactive | inactive
7 | CCCCN(CCCC)Cc1cc2ccccc2cc1O | 98% (active) | 9% | -6 | 100% (active) | inactive | inactive | inactive | inactive
8 | CCn1ncc2c(N3CCCC3=O)cc(C(=O)N[C@@H](Cc3ccccc3)[C@H](O)CNC(C)(C)c3cccc(OC)c3)cc21 | 97% (active) | 6% | 0 | 98% (active) | inactive | inactive | inactive | inactive
9 | COc1cc(CNCCCCCCNCc2cc(OC)c3ccccc3c2OC)c(OC)c2ccccc12 | 40% | 99% (active) | -2 | 102% (active) | inactive | inactive | inactive | inactive
10 | COc1ccc(-c2nc(NC(=O)CS(=O)(=O)c3ccccc3)sc2C)cc1 | 82% (active) | 7% | -9 | 99% (active) | inactive | inactive | inactive | inactive
11 | CN(C)c1ccc(NC(=O)Nc2ccnc3ccc(Br)cc23)cc1 | 21% | -5% | 6 | 91% (active) | inactive | inactive | inactive | inactive
12 | COc1cc2nc(NCc3ccccc3)nc(NCc3ccccc3)c2cc1OC | 102% (active) | 66% (active) | -3 | 102% (active) | inactive | inactive | inactive | inactive
13 | CCn1ncc(Cl)c1CN(C)S(=O)(=O)c1ccc2ccccc2c1 | 91% (active) | 16% | -2 | 101% (active) | inactive | inactive | inactive | inactive
14 | O=C(c1ccc(-c2ccc(Cl)cc2)o1)N1CCc2cc3nccc(N4CCN5CCC[C@H]5C4)c3cc21 | 86% (active) | 1% | -3 | 101% (active) | inactive | inactive | inactive | inactive
15 | COc1cccc(C2CCCN(CCCCNC(=O)c3ccc(NC(=O)c4ccc(Cl)cc4)cc3)C2)c1 (stereo not given) | 6% | 24% | -2 | 95% (active) | inactive | inactive | inactive | inactive
16 | O=C(Nc1ccc(Cl)cc1)c1ccc(CN2CCCN(CC3CCCCC3)CC2)cc1 | 42% | 48% | 0 | 92% (active) | inactive | inactive | inactive | inactive
17 | Cc1cc(Nc2cc(Cl)cc(Cl)c2)nc(N)n1 | 28% | -12% | 3 | 94% (active) | inactive | inactive | inactive | inactive
18 | CCCc1cc(Cc2cnc(N)nc2N)cc(OC)c1OC | 4% | 2% | 6 | 87% (active) | inactive | inactive | inactive | inactive
19 | O=[N+]([O-])c1ccc2c(-c3ccccc3)c(-c3ccccc3)n(O)c2c1 | 11% | 8% | -3 | 97% (active) | inactive | inactive | inactive | inactive
20 | Cc1cccc(CN2CCC(Oc3ccc(NC(=O)c4cccs4)cc3Cl)CC2)n1 | 88% (active) | 27% | 7 | 86% (active) | inactive | inactive | inactive | inactive
